Test results published in the supplement of paper PMC6555819.

System: VDR:RXRa (NR concentration 270 nM, RXRa partner concentration 90 nM)
Assay: PBM binding z-score (relative to random genomic background probes); higher = stronger binding; sequences stand for … in GC…GCGATTGACAGCGTAGAATGAAGG
Procedure: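 Protein-binding microarray (Agilent 4x180K custom design, double-stranded 60-nt probes: 5' GC cap, 34-nt variable region, 24-nt constant primer region; full probe sequence given). Purified or IVT nuclear receptor:RXRα heterodimers (3:1 NR:RXRα, mostly 270:90 nM) or homodimers were incubated for 1 h in PBS with 2% milk and no ligand, then detected with Alexa488 antibodies. Fluorescence from o1-orientation probes (~5 replicates averaged) was converted to z-scores against 500 random hg19 background probes. Variable regions are seed direct-repeat (DR0–DR5) sites, all their single-nucleotide variants and half-site ablations.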

Sequence | PBM binding z-score
TCTAGCAGGCCAGAGGGTGACTCAAGAGGTACGG | -0.421
GCGACTGGGGCAGAGCAGGTTACCATAAGGTTGG | -0.508
TCGAGTAGGTTAGTCGGGGCTTTCAGCCAACATA | -0.0861
ATATGTGGGTTAGCTGGGGTCATTCAGACTAGGC | 5.99
CTCGAGAGGTCGGTTGAGGTGAGTATACGGATAA | 2.59
CAAACTAGGTGAAGGTCAAAGTCGGTTTGTGCCA | 3.79
ACTATTAGTTGAGACGAGGGCAACGGATAGGTTG | 0.66
GCTATAAGTTGAAAGGGCAACCGAATGATTCTCG | 0.931
CCTACTGGGCCATTCACAGGTCATTGATCATATG | 1.72
TAGCCTATGTCATTGGGCCAGTATAGTACGCATC | -0.316
CCGACTTGGGCAAGGTTACCATAACGCACAGCCA | 0.176
AGAACGAGGGAAATGAGTTGATAGCACGGGTGGC | 0.62
TCTTGTAGTTCAATAGAGGTTAAGAAAGTGCGCT | 3.41
GGACCGAGGGCATTCGAGTTGATAGCATGGCGAT | 3.66
TGAATGAGGATAAAGATCAGGGAACGTGGCGTCG | -0.375
CCTTACGGGTTAAGGTTATAGCACGGGTGGTACG | 0.894
CCTTGGAGGACAGAAGGTCAGAGCTGTCCGCTTT | 1.12
TCAGACAGGTGAGGGTAACTCAGGTACGCAGTCG | 0.677
CAAACTAGGTCAAAAGTCAAAGTCGAGCCAACCA | 2.46
CCGACTGGGGCAAAGGTTACAATACTCAGTACGA | 1.71

Sequence | PBM binding z-score
CCAGACAGGTGAAAGGTTACTCAGTCTGGTACGC | 2.35
ATATCTAGGTAAAGATAGTTCAGTGAATGCAAAT | 0.986
ATCGACAGGTCGTGAGGTGAGTATACAGAAAGGC | 1.12
ATCTCTAGGAAACCAAGTTCAGTGAATGCCGAAC | 1.49
CGTCCAAGGTCAGCAGGTCGGTGAAAGCGACGTG | 3.71
ACTAGCGGGCCAAGGGTCACTCAAGATTAGTCCG | 2.66
TCTGTTAGTTGATTAGGGCAACCGAAACAGCGGA | 0.452
CAGCCTAGGTCAGGGCCAGTAGAGGAGGAACGTT | -0.0759
TCTTGTAGATCAACAGGAGGTGAAGAAAGATCGA | 0.032
GCGACTGGGGCGTCAGCAGGTTACCATAACTTAA | -0.382
AATACAGGGTCACTAGGCCAGAGCAGGTACGAAT | 4.03
GCATGTAGATCAAGGTTAAGAAAGACTAAGCTAA | 0.22
CCTAGTTGGTCAGGAGGTCACCCACCGGATATGA | 3.66
AAGACAGGGTCATCGTAGGCCAGAGTACGCACAG | 5.14
GGAACGAGGGCATTCGAGTTGATAGCCTGGCGAT | 3.37
CCCAGTTGGTCAAGGTCACACACGCTATAGGTAC | 4.58
TCTGCTAGATCAACGATGGTCAGCTAATCTGCTA | -0.489
CCAGACAGGTAAGAAGGTAACTCAGCCTCGATTA | 0.00354
TCGAGTAGGTTAGGGGCATTCATAATGGCGTCGA | 0.655
CCTACTGGGCCATCAGGTCGTTGATATCAACGTT | 0.18
